# Source: PubChem BioAssay AID504467 (National Center for Advancing Translational Sciences (NCATS), 2011)
# The whole screen tested about 330,000 compounds, of which about 7,700 (2.3%) were called active. A call without a number means that no potency is given here. Inconclusive results (about 26%) are left out. This is one part of a sample in which actives are shown more often than they occur. The call rests on the fitted dose curve; in most records, active means well fitted inhibition curve with a large enough effect; inconclusive means small, poorly fitted or top-dose-only effect, or effect the other way; inactive means flat fitted curve, though single readings scatter.
# Assay: qHTS screen for small molecules that inhibit ELG1-dependent DNA repair in human embryonic kidney (HEK293T) cells expressing luciferase-tagged ELG1; further: nearly all actives have a fitted effect of over 55% in size
# Details: HEK293T ELG1-luciferase reporter, luminescence, 16 h, DNA damage induced by 5-fluorouridine; series mostly up to 46.1 µM
# Summary of the method: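 Luminescence from the luciferase reporter, measured 30 min after ONE-Glo reagent at room temperature, was the read-out. Beforehand, 2,000 cells per well were exposed for 16 hr at 37 °C to 5-fluorouridine together with compound or vehicle.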
# Potency means the concentration at half of the fitted maximal effect.
row,Compound,Potency
1,CC1CC(=O)Nc2ccccc2N1C(=O)COc1ccc2cc(Br)ccc2c1 (stereo not drawn),inactive
2,CC1=Nn2c(nnc2-c2ccccc2)SC1,inactive
3,CN(C(=O)CSc1nnc(-c2ccc3c(c2)OCO3)o1)C1CCS(=O)(=O)C1 (stereo not drawn),inactive
4,COc1cc(C(=O)OC(C)C(=O)NCC2CCCCC2)cc(NC(=O)c2ccco2)c1OC (stereo not drawn),11.6 µM (active)
5,CN(C(=O)COc1ccccc1)c1nnc(-c2ccncc2)s1,inactive
6,C/C=C/C(=O)Nc1ccc(N2CCN(c3ccc(C(F)(F)F)cn3)CC2)nc1,inactive
7,COc1ccc(C)cc1Nc1nc(C)nc2c1oc1ccccc12,5.17 µM (active)
8,COC(=O)c1cc(-c2cccs2)nc2ccccc12,inactive
9,CCN(CC(=O)NCc1cccs1)S(=O)(=O)c1ccc(NC(C)=O)cc1,inactive
10,COc1cccc(CNc2nc(C(F)(F)F)nc3ccccc23)c1,13 µM (active)
11,CC(C)n1cnc2c(NCc3ccccc3)cc(N[C@@H](CO)Cc3ccccc3)cc21,16.4 µM (active)
12,COCCNc1nc(N)c([N+](=O)[O-])c(N2CCCCCC2)n1,inactive
13,O=C(Nc1cccc2ccccc12)N1CCN(Cc2ccc3c(c2)OCO3)CC1,inactive
14,COc1ccc(NC(C)=O)cc1NC(=O)CN1CCN(c2ccccn2)CC1,inactive
15,CC1CCCCN1S(=O)(=O)c1ccc(S(=O)(=O)N(CC(=O)Nc2ccccc2)Cc2cccs2)cc1 (stereo not drawn),18.4 µM (active)
16,O=C(c1ccc2nc(N3CCOCC3)sc2c1)N1CCN(c2ccc(Cl)cc2)CC1,inactive
17,CN(C(=O)COC(=O)Cc1ccccc1[N+](=O)[O-])C1CCS(=O)(=O)C1 (stereo not drawn),inactive
18,CCOc1cccc(NC(=O)C2CCCN(S(=O)(=O)c3ccc(OC)cc3)C2)c1 (stereo not drawn),23.1 µM (active)
19,Cc1cc(=O)[nH]c(SCC(=O)N2c3ccccc3CC2C)n1 (stereo not drawn),inactive
20,C/C(=N\NC(=O)CNc1cccc2ccccc12)c1ccc(Br)s1,inactive
21,CCOC(=O)C1CCN(Cc2c(C(=O)N3CCOCC3)nc3c(C)cccn23)CC1,inactive
22,O=c1[nH]cccc1-c1nc2ccccc2n1Cc1ccc(Cl)cc1,inactive

row,Compound,Potency
1,CCCC(CNC(=O)COC(=O)C1=NNC(=O)CC1)c1ccc(Cl)cc1Cl (stereo not drawn),inactive
2,COc1ccc(OC)c(C(C)NC(=S)Nc2ccc(S(=O)(=O)Nc3ncccn3)cc2)c1 (stereo not drawn),inactive
3,CCC(=O)N1CCCc2ccccc21,inactive
4,Cc1cccc(N(C(=O)c2sc(C)nc2C)C(C(=O)NCC2CCCO2)c2ccccc2)c1 (stereo not drawn),inactive
5,Cc1nc2ccccc2c2oc(C(=O)NCCCN3CCC(C)CC3)cc12,inactive
6,CN1/C(=C\C(=O)c2oc3ccccc3c2N)C(C)(C)c2ccccc21,13 µM (active)
7,O=C(c1ccc(Cl)c(S(=O)(=O)N2CCCCC2)c1)N1CCCCCC1,inactive
8,Cc1ccc(C(=O)CN2C(=O)NC3(CCOc4ccccc43)C2=O)s1 (stereo not drawn),inactive
9,CCCn1c(C2CCCN2c2nc(-c3ccc(OC)cc3)cs2)nc2ccccc21 (stereo not drawn),inactive
10,O=C(COC(=O)c1c2c(nc3ccccc13)CCCC2)c1ccc(Br)s1,inactive
11,Cc1ccc(NC(=O)c2cccc(S(=O)(=O)N3CCCc4ccccc43)c2)nc1,18.3 µM (active)
12,COc1ccc(N(CC(=O)NCc2ccc(F)cc2)C(=O)CCC(=O)Nc2nccs2)cc1,inactive
13,CN(CC(=O)Nc1ccc(F)cc1)C(=O)c1ccc(-c2ccc(Cl)cc2)o1,inactive
14,Clc1ccc2nc(-c3ccccc3)nc(C(Cl)Cl)c2c1,2.31 µM (active)
15,Cc1ccc(Cl)c(OCC(=O)N(C)CC(=O)Nc2ccc(N3CCOCC3)cc2)c1,inactive
16,COc1ccccc1/C=C1\SC(=O)N(CCC(=O)N(C)C2CCS(=O)(=O)C2)C1=O (stereo not drawn),inactive
17,Cc1ccc(S(=O)(=O)Nc2nc3ccccc3s2)cc1[N+](=O)[O-],inactive
18,CC1Cc2ccccc2N1C(=O)CSc1nnc(-c2ccc(S(=O)(=O)N3CCCCC3)cc2)o1 (stereo not drawn),inactive
19,COc1ccccc1NC(=O)C1=C(C)NC2=C(C(=O)CCC2)C1c1ccc(C)o1 (stereo not drawn),inactive
20,Fc1ccc(/C=N/n2c(COc3ccccc3)n[nH]c2=S)cc1,inactive
21,CC(C)(C)n1ncc2c(=O)n(Cc3c(Cl)cccc3Br)cnc21,inactive
22,CCC(=O)Nc1nc(C)c(C(=O)Nc2cccc(Cl)c2)s1,inactive

row,Compound,Potency
1,CC(=O)c1ccc(S(=O)(=O)N2CCN(C(=O)/C=C/c3ccc4ccccc4n3)CC2)cc1,20.6 µM (active)
2,COc1cc(Cl)c(C)cc1NC(=O)CSc1nnc(CN2CCCC2)o1,inactive
3,Cc1cccc(S(=O)(=O)N2CN(CC3CCCO3)c3nc4ccccc4nc32)c1 (stereo not drawn),inactive
4,CC(Cc1cccs1)N(Cc1ccc(Cl)cc1)C(=O)c1ccncc1 (stereo not drawn),inactive
5,COc1ccc(C(C(=O)NCC2CCCO2)N(C(=O)Cn2nnc3ccccc32)c2ccc(NC(C)=O)cc2)cc1OC (stereo not drawn),inactive
6,N#Cc1ccc(Oc2cc(C(F)(F)F)nc(-c3ccccn3)n2)cc1,inactive
7,O=C(COc1ccc(F)cc1Br)NCC1COc2ccccc2O1 (stereo not drawn),inactive
8,COc1cccc2cc(C(=O)NCc3ccc(C)cc3)c(=N)oc12,inactive
9,CN(CC(=O)Nc1cccc(F)c1)C(=O)C1=COCCO1,inactive
10,Cc1cccc2cc(CN(Cc3cccs3)C(=S)NCc3ccco3)c(=O)[nH]c12,20.6 µM (active)
11,COCCN(CCOC)C(=S)Nc1ccccc1Cl,inactive
12,COc1cc(/C=C2\CCCc3c2nc2ccccc2c3C(=O)O)cc(Cl)c1O,inactive
13,Cn1cc(/C=C/c2nc3ccccc3c(=O)n2-c2cccc([N+](=O)[O-])c2)c2ccccc21,inactive
14,Cc1ccccc1NC(=O)Nc1ccccc1N1CCCCC1,18.3 µM (active)
15,O=S(=O)(c1ccc(F)cc1)N1CCN(Cc2ccccc2C(F)(F)F)CC1,inactive
16,CCOc1ccc(NS(=O)(=O)c2ccc(Cl)c(C(=O)N(C)Cc3cccnc3)c2)cc1,inactive
17,Cc1ccccc1N1CCN(C2CCCN(C(=O)c3ocnc3C)C2)CC1 (stereo not drawn),inactive
18,c1ccc2c(CSCc3nc4ccccc4[nH]3)cccc2c1,inactive
19,COc1ccc(N2CCN(C(=O)Cn3cnc4sc(C)c(S(=O)(=O)N5CCOCC5)c4c3=O)CC2)cc1,inactive
20,CCCN(CCC)CCCNC(=O)CNC(=O)c1nn(-c2ccc(OC)cc2)c(=O)c2ccccc12,inactive
21,Cn1c(SCC(=O)Nc2nccs2)nnc1-c1cccnc1,inactive
22,CCCSc1nc2sc3c(c2c(=O)n1-c1ccc(OC)cc1)CCN(C)C3,inactive

row,Compound,Potency
1,Cn1c(Cc2cccc3ccccc23)nnc1SCC(=O)N1CCN(c2cccc(Cl)c2)CC1,18.4 µM (active)
2,O=C(CN1C(=O)NC2(CCCCCC2)C1=O)Nc1ccc([N+](=O)[O-])cc1,inactive
3,COc1ccc(-c2oc3ncnc(NCCCO)c3c2-c2ccc(OC)cc2)cc1,18.3 µM (active)
4,CCN(CC(=O)Nc1ccccc1C(=O)NC1CC1)Cc1cccs1,inactive
5,Cc1ccccc1NC(=O)Cc1nnc(SCC(=O)N2CCN(c3ccccc3)CC2)n1C,inactive
6,CCN1C(=O)[C@@H]2[C@@H](c3ccc(-c4ccccc4)cc3)N3CCCC[C@@]3(C(=O)OC)[C@@H]2C1=O,inactive
7,COc1ccc(C)cc1S(=O)(=O)N1CCN(S(=O)(=O)c2cc(C(=O)O)ccc2C)CC1,inactive
8,NS(=O)(=O)c1ccc(CCNc2nc(C(F)(F)F)nc3ccccc23)cc1,11.6 µM (active)
9,Cc1ccc(Oc2nc(-c3ccccn3)nc3ccccc23)cc1,18.3 µM (active)
10,Cc1nc(NC(=O)c2cccc(Cl)c2)sc1-c1csc(Nc2cccc(Cl)c2)n1,inactive
11,O=C(NCc1ccncc1)c1cccc(NS(=O)(=O)c2ccc(F)c(F)c2)c1,inactive
12,CCCCn1c(SCC(=O)NCCc2ccc(OC)c(OC)c2)nc2c1c(=O)n(C)c(=O)n2C,inactive
13,COCCN(CC(=O)Nc1ccccc1C)S(=O)(=O)c1ccc(S(=O)(=O)N2CCCC2)cc1,inactive
14,O=C(Nc1cc(Cl)ccc1N1CCOCC1)c1ccc(N2CCCC2=O)cc1,inactive
15,CCN(c1ccccc1)S(=O)(=O)c1cccc(C(=O)NCc2ccccc2CN2CCOCC2)c1,11.6 µM (active)
16,O=C1COc2ccc(C(=O)COC(=O)c3ccccc3Cl)cc2N1,inactive
17,COc1cccc(NC(=O)CSc2nnc(C3CCCCC3)n2N)c1,inactive
18,CC(=O)N1CCCc2cc(S(=O)(=O)CCC(=O)N3CCN(c4ccccc4)CC3)ccc21,inactive
19,Cc1cc(C)c2[nH]c(=O)c(CN(Cc3ccccc3)C(=S)NCCCN(C)C)cc2c1,inactive
20,CCOC(=O)C1CCN(S(=O)(=O)c2c(C)noc2C)CC1,inactive
21,CCc1ccccc1NC(=O)CN(C)C(=O)c1cc(C2CC2)nn1-c1ccccc1,inactive
22,COc1ccc(C(CNC(=O)c2ccc(S(=O)(=O)Nc3ccccc3C)cc2)N2CCOCC2)cc1 (stereo not drawn),inactive
